HCV inh: blocks hepatitis C virus | Huh7.5.1 HCVcc-Cre infection, luciferase reporter, 44 h | Potency, µM (top dose mostly 41.8 µM), for inactives: top-dose activity change, negative = inhibition, most hits filed as inhibitors | actives 3.4% (n = 340,000); active = well fitted inhibition curve with a large enough effect; inconclusive = small, poorly fitted or top-dose-only effect, or another doubt; inactive = no such curve, though single readings can be large or run the other way
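Cells seeded at 1,000/well and cultured 4 h, then compounds added followed by HCVcc-Cre virus (~0.5 moi). After 44 h further culture, luciferase substrate was added, plates held 15 min at room temperature, and luminescence read for 15 sec.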
VACV mCherry inh: vaccinia inhibition (mCherry reporter); Vaccinia virus mCherry reporter infection, fluorescence; Potency, µM (highest dose often 36.5 µM), without a hit: at the highest dose activity change, negative = inhibition, actives largely listed as inhibitors; actives 0.63% (n = 310,000); AID 720579; calls by dose curve; tested in A549 cells; note: nearly all actives have a fitted effect of over 35% in size
LASV entry inh: Lassa virus entry inhibition; Lassa virus pseudotype entry inhibition, cell reporter; Potency, µM (series often up to 37.9 µM), for inactives: at the top dose activity change, negative = inhibition, most hits filed as inhibitors; actives 1.2% (n = 300,000); calls by dose curve; tested in HEK293 cells; note: nearly all actives have a fitted effect of over 50% in size
FMDV inh: antivirals against foot and mouth disease virus; AID 1159524; Potency, µM (top dose mostly 57.9 µM), inactives show at the top dose activity change, negative = inhibition, usual class: inhibitors; FMDV antiviral cell-based qHTS; actives 1.2% (n = 410,000); calls by dose curve; tested in HEK293T cells; note: read-out not given here; nearly all actives have a fitted effect of over 45% in size
VACV Venus inh: inhibitors of vaccinia virus (Venus reporter); Vaccinia virus Venus reporter expression, fluorescence; actives 0.46% (n = 330,000); Potency, µM (titrated, usually from 36.5 µM), for the others: top-dose activity change, negative = inhibition, usual class: inhibitors; calls by dose curve; tested in A549 cells; note: nearly all actives have a fitted effect of over 30% in size
MARV entry inh: blocks Marburg virus binding to or entry into cells. AID 540276. actives 1.8% (n = 300,000). Potency, µM (series often up to 37.8 µM), without a hit: at the highest dose activity change, negative = inhibition, actives largely listed as inhibitors. Marburg virus pseudotyped entry inhibition, cell reporter; calls by dose curve; tested in HEK293 cells
Numbers without * were called inactive; ! = a repeat was not active; [ ] = another dose, or the depositor's remark. Compounds with a hit are over-represented: about 5.3% of the library has one in this group of screens. % is set by controls: 0 for no effect and ±100 for the full control effect; potency is the fitted concentration of half-maximal effect.

COC(=O)C1=CN(CC2CCCO2)C=C(C(=O)OC)C1c1ccsc1 (centres undefined) was read as HCV inh 8%, LASV entry inh -2%, FMDV inh -20% and MARV entry inh 11%.
`Cc1oc2c(cc(NS(=O)(=O)c3ccc4c5c(cccc35)C(=O)N4)c3ccccc32)c1C(=O)OC(C)C` gave HCV inh inconclusive, LASV entry inh inconclusive, FMDV inh 3% and MARV entry inh -21%.
Screening CCCN(CC(=O)Nc1ccccc1C)C(=O)c1ccc(S(=O)(=O)N2CCCCCC2)cc1 returned HCV inh -19%, VACV mCherry inh 0%, LASV entry inh 2%, FMDV inh -16%, VACV Venus inh -15% and MARV entry inh inconclusive.
For CCOc1ccc(CN2C(=O)C(=O)c3cccc(C)c32)cc1OC the results were VACV mCherry inh -17%, LASV entry inh inconclusive, FMDV inh -17%, VACV Venus inh 8% and MARV entry inh inconclusive.
Screening CCN(C[C@H]1N[C@@](CC)(C(=O)OC)[C@H]2C(=O)N(C)C(=O)[C@@H]12)C(=O)Nc1ccc(C)cc1 returned HCV inh 3.2µM*, VACV mCherry inh inactive, FMDV inh 0% and VACV Venus inh inconclusive.
`CC(C)NC(=O)C1(C)CCCN1Cc1csc2ccccc12` (centres undefined) gave VACV mCherry inh inactive, FMDV inh -20% and VACV Venus inh -8%.
`COC(=O)c1cc2c(cc1[N+](=O)[O-])OCO2` gave HCV inh 11%, LASV entry inh 18%, FMDV inh 0% and MARV entry inh -4%.
`CCN1CCCC1CNC(=O)c1cnn(-c2nccc(-c3ccc(C)o3)n2)c1C1CC1` (centres undefined) gave VACV mCherry inh -16%, FMDV inh -8% and VACV Venus inh -7%.
`Cc1cnc(C(=O)Nc2cccc(-c3nnc4n3CCCCC4)c2)cn1` gave HCV inh 3%, VACV mCherry inh -12%, LASV entry inh 10%, FMDV inh -9%, VACV Venus inh -6% and MARV entry inh -10%.
O=C(COC(=O)Cc1ccccc1F)NCCNC(=O)COC(=O)Cc1ccccc1F was read as HCV inh 15%, VACV mCherry inh inactive, LASV entry inh -1%, FMDV inh -13%, VACV Venus inh -11% and MARV entry inh -10%.
Screening COc1ccc(C(=O)C2CCN(C(=O)c3ccc(F)cc3)CC2)cc1 returned HCV inh 25µM*, VACV mCherry inh inactive, LASV entry inh 4%, FMDV inh -29%, VACV Venus inh -1% and MARV entry inh -20%.
Screening Cc1cccc(NC(=O)Cc2nc(-c3c[nH]c(C(=O)N4CCCC4)c3)cs2)c1 returned HCV inh inconclusive, VACV mCherry inh -29%, LASV entry inh inconclusive, FMDV inh 35µM*, VACV Venus inh -19% and MARV entry inh inconclusive.
For CC(=O)c1c(C)[nH]c(C(=O)OCc2csc(CC(=O)Nc3ccccc3C)n2)c1C the results were HCV inh 4.5µM* and FMDV inh 20µM*.
`C=CS(=O)(=O)N[C@@H](CSSC[C@H](NS(=O)(=O)C=C)C(=O)OC)C(=O)OC` gave LASV entry inh 8%[46.1 µM].
O=C(Cc1ccccc1)Nc1cccc([N+](=O)[O-])c1 was read as HCV inh 11%, LASV entry inh 3%, FMDV inh 9% and MARV entry inh 7%.
Screening CCOC(=S)SCC(=O)Nc1nc(-c2ccc(Br)cc2)cs1 returned HCV inh inconclusive, VACV mCherry inh inconclusive, LASV entry inh 8.9µM*, FMDV inh inconclusive, VACV Venus inh inconclusive and MARV entry inh inconclusive.
Cc1ccc(C2(C)NC(=O)N(CC(=O)Nc3cc(S(=O)(=O)N(C)C)ccc3C)C2=O)cc1 (centres undefined) was read as HCV inh -21%, VACV mCherry inh -29%, LASV entry inh inconclusive, FMDV inh -13%, VACV Venus inh -19% and MARV entry inh inconclusive.
CCC(=N[C@H](CC)CO)C1=C(O)CC(C)(C)CC1=O was read as MARV entry inh 7%.
For O=S(=O)(Nc1cc(Sc2ncn[nH]2)c(O)c2ccccc12)c1ccccc1 the results were HCV inh inconclusive, VACV mCherry inh 6.3µM*, LASV entry inh inconclusive, FMDV inh 25µM*, VACV Venus inh 2.5µM* and MARV entry inh inconclusive.
Screening C/C(=N/NC(=O)COc1ccc(C(C)(C)C)cc1)c1ccc(N2CCOCC2)cc1 returned HCV inh inconclusive, VACV mCherry inh inactive, LASV entry inh 0.56µM*, FMDV inh -3%, VACV Venus inh -14% and MARV entry inh -4%.
For Cc1ccc(S(=O)(=O)NCc2ccc(C(=O)N3CCN(Cc4ccccc4)CC3)cc2)cc1 the results were HCV inh 4µM*, VACV mCherry inh -27%, LASV entry inh inconclusive, VACV Venus inh inconclusive and MARV entry inh inconclusive.
Screening O=C1N2CCCCC1(Sc1ccccc1)CCC2 (centres undefined) returned VACV mCherry inh -8%, FMDV inh -10% and VACV Venus inh 4%.
`COc1ccc2cc(CNC3CCS(=O)(=O)C3)c(-c3ccc(OC)c(OC)c3)nc2c1` (centres undefined) gave VACV mCherry inh -8%, FMDV inh -15% and VACV Venus inh 5%.
For COc1ccc(N2CCN(C(=O)CSc3nnc4n3C(C)(C)Cc3ccccc3-4)CC2)cc1 the results were HCV inh inconclusive, LASV entry inh -24%, FMDV inh 20µM* and MARV entry inh -19%.
Screening COc1ccc(OCC(O)CN(C2CCCCC2)C2CCCCC2)cc1 (centres undefined) returned HCV inh -5%, VACV mCherry inh -23%, LASV entry inh 15µM*, FMDV inh -1%, VACV Venus inh -17% and MARV entry inh inconclusive.
For O=[N+]([O-])c1nn(-c2ccc3c(c2)OCCO3)n(O)c1=NC1CCCC1 the results were HCV inh 2.8µM*, VACV mCherry inh -10%, LASV entry inh 14%, FMDV inh 21%, VACV Venus inh 4% and MARV entry inh 7%.
`COc1ccc(C(=O)c2coc3ccc(O)c(CN4CCCC4)c23)cc1` gave HCV inh -30%, VACV mCherry inh inconclusive, FMDV inh 0% and VACV Venus inh -3%.
Screening O=[N+]([O-])c1cc(S(=O)(=O)C(F)(F)F)ccc1N1CCN(c2ccccc2)CC1 returned HCV inh -3%, VACV mCherry inh -16%, LASV entry inh inconclusive, FMDV inh inconclusive, VACV Venus inh -16% and MARV entry inh inconclusive.
`CN1c2ccccc2C(C)(C)C12CC(c1ccc(S(=O)(=O)N3CCCCC3)cc1)=NO2` (centres undefined) gave HCV inh 8%, VACV mCherry inh -3%, LASV entry inh 0.18µM*, FMDV inh 4%, VACV Venus inh 11% and MARV entry inh 0.16µM*.
`O=C(O)c1cccc(NC(=O)c2cccc(NC(=O)C3CCCO3)c2)c1` (centres undefined) gave HCV inh 19%, VACV mCherry inh -12%, LASV entry inh -26%, FMDV inh inconclusive, VACV Venus inh -5% and MARV entry inh -21%.
For COc1ccc(OC)c(N(CC(=O)Nc2cccnc2)S(=O)(=O)c2ccc(OC)c(OC)c2)c1 the results were HCV inh -4%, LASV entry inh -1%, FMDV inh -22%, VACV Venus inh -8% and MARV entry inh 2.8µM*!.

Source: PubChem BioAssay (National Center for Advancing Translational Sciences (NCATS))
